Holding throughout (assay): NCI-60 one-dose screen, 48 h (100 = growth as untreated, 0 = no growth, -100 = all killed)
Common to all, as to details: 10 µM unless noted

In experiment [1] the test system is SR leukemia.
The test system of experiment [2] is RPMI-8226 leukemia.
In experiment [3] the test system is OVCAR-8 ovarian.
Experiment [4] relates to OVCAR-4 ovarian.
Experiment [5] concerns SK-OV-3 ovarian.
In experiment [6] the test system is IGROV1 ovarian.
Experiment [7] has as its system OVCAR-3 ovarian.
For experiment [8], the system named is HS 578T breast.
Experiment [9] concerns NCI/ADR-RES ovarian.
Experiment [10] has as its system OVCAR-5 ovarian.

The panel holds about 83,000 compounds, 20% with a hit somewhere; the sample as a whole holds those more often.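 Percent growth is the endpoint: 0 to 100 indicates growth inhibition (40 means 60% inhibition), 0 means no net growth, and negative values indicate cell death.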 Values without a mark were called inactive. Activity calls are given as the source filed them. Rule for the calls: active = growth percent below 10; inactive = the rest.

Turning to `CC[C@@H](C(=O)[C@@H](C)[C@@H](O)[C@H](C)[C@@H]1O[C@@H]([C@@H](CC)C(=O)NCCc2ccc(F)cc2)CC[C@@H]1C)C1O[C@]2(C=CC(=O)[C@]3(CC[C@@](C)([C@H]4CC[C@](O)(CC)[C@H](C)O4)O3)O2)[C@H](C)C[C@@H]1C` (stereo partly drawn), the growth in experiment [1] is 41.9%; in [2], 7.59% (active); in [3], 32.2%; in experiment [4] it was -2.57% (active); in experiment [5] it was 44.7%; in experiment [6] it was 26.3%. Also, the growth in experiment [7] was 10.5%; in [8], 48.1%; in experiment [9], 29.6%.

For the compound `O=C(O)CCCN1C(=O)/C(=C/C(Cl)=C/c2ccccc2)SC1=S`, the growth was 13% in experiment [1]; -13.1% (active) in experiment [2]; 19.1% in experiment [3]; 46.8% in experiment [4]; 110% in [5]; 7.37% (active) in [6]. Also, the growth in experiment [7] is 13.6%; in experiment [8], 31.6%.

Turning to `Fc1cccc(CNc2c3ccccc3nc3ccccc23)c1F`, the growth in [1] is 38.2%; in experiment [2], 52.9%; in experiment [3], 50.8%; in [4], 49.9%; in experiment [5] it was 75.8%; in experiment [6], 52.7%. In addition, the growth was 86.1% in [7], 87% in experiment [8] and 48.5% in experiment [9].

Consider `C#COc1cccc(Nc2ncnc3ncc(NC(=O)CCl)cc23)c1`, for which the growth in experiment [1] was 16.2% [6.25 µM]; in experiment [2] it was 52.9% [6.25 µM]; in [3] it was 10.3% [6.25 µM]; in experiment [4], 32.6% [6.25 µM]; in experiment [5], 53.1% [6.25 µM]; in experiment [6], -42.4% [6.25 µM] (active). Besides, the values for the growth in experiment [7], in experiment [8] and in experiment [9] were -56.4% [6.25 µM] (active), 43.4% [6.25 µM] and 12% [6.25 µM], respectively.

For the compound `CCOC(=O)c1cnc2ccccc2c1Cl`, the growth in experiment [1] was 109%; in experiment [2], 114%; in [3], 99.6%; in experiment [4], 84.7%; in experiment [5] it was 101%; in experiment [6], 122%. The growth was 106% in [7], 92.9% in experiment [8] and 105% in [9].

For the compound `O=S(=O)(Nc1ccc(Cl)cc1)c1ccc(-c2cnc(C3CC3)o2)cc1`, the growth is 9.93% (active) in experiment [1]; 15% in [2]; 29.2% in [3]; 63.7% in [4]; 30.2% in experiment [5]; 33% in experiment [6]. The values for the growth in experiment [7], in experiment [8] and in experiment [9] were -17.3% (active), 4.3% (active) and 4.42% (active), respectively.

For `Cc1ccc(-c2nc(N3CCNCC3)c3oc(-c4ccccc4)nc3n2)cc1`, the growth in [1] was -44% (active); in experiment [2], -54.7% (active); in experiment [3] it was -66.4% (active); in experiment [4], -51.6% (active); in experiment [5], 87.4%; in [6], -68% (active). Further, the growth is -89.5% (active) in [7], -7.69% (active) in experiment [8] and -23.1% (active) in experiment [9].

Consider `O=C(c1ccccc1)C1C(=O)N2C(=S)N(c3ccccc3)C(=O)C2C1c1ccc(Cl)cc1` (stereo not drawn), for which the growth was 101% in [1]; 103% in experiment [2]; 94.8% in [3]; 90.8% in [4]; 88% in experiment [5]; 54.2% in experiment [6]. The figures for the growth in [7], in experiment [8] and in experiment [9] were 95.6%, 88.9% and 96.4%, respectively.

As to `c1cnc2[nH]cc(-c3csc(-c4cn(CCCN5CCOCC5)c5ccccc45)n3)c2c1`, the growth in experiment [1] is 2.93% (active); in [2], 24.4%; in experiment [3], 62.4%; in [4] it was 45.1%; in [5] it was 73.4%; in [6], 35.3%. Further, the growth in experiment [7] was 64.4%; in [8] it was 28.5%; in [9] it was 60.1%.

Take `CC(C)CCNC(=O)Cn1cccc(NC(=O)OCc2ccccc2)c1=O`: the growth in [1] was 107%; in experiment [2], 92.6%; in experiment [3] it was 104%; in experiment [4] it was 98.7%; in experiment [5] it was 101%; in experiment [6], 112%. Moreover, the results for the growth in [7], in experiment [8] and in [9] were 107%, 103% and 93.9%, respectively.

On to `CCn1cc(C(=O)N/N=C/c2cccs2)c(=O)c2cc(F)c(N3CCNC(C)C3)c(F)c21` (stereo not drawn), for which the growth was -4.21% (active) in experiment [1]; -36.6% (active) in experiment [2]; 43.8% in experiment [3]; 76.2% in [4]; 90.3% in experiment [5]; 67% in experiment [6]. For the same compound, the growth in experiment [7] is 68.7%; in experiment [8] it was 86%; in experiment [9], 67.9%.

Turning to `COc1ccc(NC(=O)c2sc3nc(C)c(C(=O)/C=C/c4cccc(OC)c4)cc3c2N)cc1`, the growth in experiment [1] is 5.9% (active); in experiment [2], -22.9% (active); in experiment [3] it was 11.6%; in experiment [4], 69.1%; in experiment [5] it was 91.8%; in experiment [6], 11%. Also, the growth in experiment [7] was -18.4% (active); in experiment [8], 36.8%; in [9] it was 19.5%.

As to `COc1ccc(-c2nnc(-c3ccc4c(c3)nc(-c3ccncc3)n4C3CCCCC3)o2)cc1`, the growth in [1] was 46.6%; in experiment [2] it was 34.1%; in experiment [3], 53.5%; in experiment [10] it was 102%; in experiment [4], 61.1%; in [5], 80.4%. Moreover, the growth is 67.3% in experiment [7], 68.6% in experiment [8] and 56.9% in experiment [9].

With `Oc1c(Cl)cc(Cl)c2ccc(Cn3cc(-c4cc(F)cc(F)c4)nn3)nc12`, the growth in experiment [1] was -22.2% (active); in experiment [2] it was 5.12% (active); in experiment [3], 69.6%; in experiment [10], 91%; in experiment [4] it was 56%; in [5], 108%. Besides, the growth in [8] is 88.5%; in experiment [9], 108%.

Regarding `CCOP(=O)(OCC)c1nc(-c2ccccc2)oc1NCc1cccnc1`, the growth was 102% in [1]; 101% in experiment [2]; 106% in experiment [3]; 112% in experiment [4]; 106% in experiment [5]; 100% in experiment [6]. For the same compound, the growth was 110% in experiment [7], 109% in experiment [8] and 105% in [9].

The values above are taken from PubChem BioAssay (NCI).
